In the library only some 8.7% were active in any assay of this set; here they are far more common.
JMJD2A Tudor = inhibitors of human JMJD2A Tudor domain; O75164; AlphaScreen JMJD2A-Tudor / H3K4me3 peptide binding; Potency, µM (highest dose often 114 µM), most hits filed as inhibitors; hit rate 4.4% among 390,000; also: nearly all actives have a fitted effect of over 50% in size
Target sequence (O75164 whole entry, looked up, the tested form may be a part): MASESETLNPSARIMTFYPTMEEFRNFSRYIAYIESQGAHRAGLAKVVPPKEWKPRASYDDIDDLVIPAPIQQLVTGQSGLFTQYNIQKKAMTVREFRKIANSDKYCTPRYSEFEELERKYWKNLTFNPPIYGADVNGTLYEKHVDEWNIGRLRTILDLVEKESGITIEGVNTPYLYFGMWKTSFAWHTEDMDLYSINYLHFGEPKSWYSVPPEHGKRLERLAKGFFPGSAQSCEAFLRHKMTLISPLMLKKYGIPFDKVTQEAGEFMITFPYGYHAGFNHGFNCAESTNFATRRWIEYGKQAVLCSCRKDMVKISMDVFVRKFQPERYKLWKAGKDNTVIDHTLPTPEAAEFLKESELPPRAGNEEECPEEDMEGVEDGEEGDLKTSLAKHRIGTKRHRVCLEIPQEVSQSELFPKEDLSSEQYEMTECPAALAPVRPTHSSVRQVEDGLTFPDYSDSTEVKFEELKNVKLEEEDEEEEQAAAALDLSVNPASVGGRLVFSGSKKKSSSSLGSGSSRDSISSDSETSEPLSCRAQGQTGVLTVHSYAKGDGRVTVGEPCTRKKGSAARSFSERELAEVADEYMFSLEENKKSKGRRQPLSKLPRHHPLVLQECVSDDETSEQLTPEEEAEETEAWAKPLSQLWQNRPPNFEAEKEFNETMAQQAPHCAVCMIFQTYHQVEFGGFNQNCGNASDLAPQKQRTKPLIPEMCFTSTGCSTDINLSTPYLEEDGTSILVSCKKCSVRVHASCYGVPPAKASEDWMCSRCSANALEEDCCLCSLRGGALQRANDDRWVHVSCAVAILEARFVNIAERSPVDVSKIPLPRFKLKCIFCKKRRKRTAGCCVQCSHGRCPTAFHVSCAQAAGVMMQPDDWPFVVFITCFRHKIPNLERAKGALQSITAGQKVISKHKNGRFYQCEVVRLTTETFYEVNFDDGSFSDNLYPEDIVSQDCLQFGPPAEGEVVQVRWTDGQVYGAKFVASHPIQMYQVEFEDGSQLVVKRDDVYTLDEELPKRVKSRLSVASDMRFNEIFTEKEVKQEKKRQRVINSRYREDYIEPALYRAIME
BAZ2B inh = blocks human BAZ2B; Q9UIF8; AlphaScreen BAZ2B-H3K14Ac peptide displacement; Potency, µM (highest dose often 114 µM), hits mostly inhibitors; hit rate 4.4% among 360,000; AID 504333; also: nearly all actives have a fitted effect of over 60% in size
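AlphaScreen luminescence quantifies BAZ2B engagement of H3K14Ac peptide; the protein and biotinylated peptide are both at 50 nM final, buffer PBS pH 7.4 with 0.01% Tween-20, all steps at room temperature.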
Sfp PPTase inh = Sfp phosphopantetheinyl transferase inhibition; Potency, µM, most hits filed as inhibitors; Biochemical Sfp PPTase activity, qHTS; hit rate 3.5% among 310,000; Q9F4F7; AID 1490;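 also: the enzyme is Sfp with the accession as filed and its product quenches rhodamine fluorescence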
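Step 1, compound plus 15 nM Sfp-PPTase, 15 min, room temperature. Step 2, add rhodamine-CoA (5 uM) and BHQ-2-YbbR (12.5 uM). Step 3, read 525/598 nm fluorescence at 0 and 30 min.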
G9a inh = G9a (human) methyltransferase inhibition. Q96KQ7. AID 504332. hit rate 8.8% among 350,000. Potency, µM (titrated, usually from 102 µM), usual class: inhibitors. G9a H3K9 monomethylation, AlphaScreen, 2 h; also: nearly all actives have a fitted effect of over 75% in size
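Readings reflect AlphaScreen signal from monomethyl-H3K9 antibody detection. HMT at 20 nM; substrate b-H3K9 500 nM; cofactor SAM 20 uM; 2 h RT reaction; compounds tested as titrations in qHTS with 15 min preincubation.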
HP1b binding inh = HP1-beta chromodomain-methylated histone interaction inhibition; P83916; AlphaScreen HP1-beta / biotin-H3K9me3 peptide binding; Potency, µM (series often up to 114 µM), usual class: inhibitors; hit rate 0.56% among 390,000; AID 540317; also: nearly all actives have a fitted effect of over 70% in size
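HP1-beta protein (50 nM final) preincubated 30 min at room temperature with biotinylated H3(1-18)K9me3 peptide (50 nM) in PBS pH 7.4, 0.01% Tween-20, then compound added for 30 min. AlphaScreen streptavidin donor/nickel chelate acceptor beads (10 ug/mL final), 30 min dark, luminescence read.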
ALOX12 inh = ALOX12 (human) lipoxygenase inhibition. purified 12hLO, xylenol orange hydroperoxide absorbance. Potency, µM (doses to about 108 µM), hits mostly inhibitors. hit rate 1.1% among 580,000
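Purified human 12hLO at 150 nM in 25 mM Hepes, 0.01% Triton X-100, pH 7.0, preincubated 15 min at room temperature with compound. Reaction started with 40 uM arachidonic acid, 30 min at room temperature. Hydroperoxide measured by Fe-xylenol orange, 573/405 nm absorbance ratio.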
Numbers stand for hits; . = inactive; ? = inconclusive; / = not tested or not shown; [ ] = remark or other dose. Calls follow the shape of the dose curve; as a rule, active = well fitted curve in the direction sought with a large enough effect; inconclusive = small, poorly fitted or top-dose-only effect, or another doubt; inactive = no such curve, though single readings can be large; an effect the other way counts as inactive or inconclusive.

SMILES	JMJD2A Tudor	BAZ2B inh	Sfp PPTase inh	G9a inh	HP1b binding inh	ALOX12 inh
O=C1SC(SCc2ccccc2)=N/C1=C\c1ccco1	56.2µM	12.6µM	.	12.6µM	?	?
CC1(C)Cc2c(sc3c2C(=O)N(c2ccccc2)C2=NCCN23)CS1	.	?	89µM	.[0.501 µM]	.	?
Nc1nc(C2CC(N)C2)cc(N2CCCN(Cc3cccs3)CC2)n1 (stereo unspecified)	/	/	/	/	/	.
COc1ccc(/C=C2/CCc3ccccc3C2=O)cc1OC	.	?	.	.	.	.
CCN1C(=O)C2CC3(CCN(C(=O)c4ccc(OC)cc4)CC3)CN2C1=O (stereo unspecified)	/	/	/	/	/	.
S=c1[nH]ncn1NCc1cccc(Br)c1	16µM	/	/	/	.	?
COc1cccc(C(=O)Nc2nc(C)cs2)c1	.	.	.	.	.	?
O=C(Cn1c(=O)n(Cc2ccco2)c(=O)c2c3c(sc21)CCCC3)Nc1ccccc1	.[11.4 µM]	.	?	.	?	.
CCOC(=O)COc1ccc2c(C)c(-c3ccc(OC)c(OC)c3)c(=O)oc2c1	/	/	/	/	/	.
CCN(CC)CCN1C(=O)C(=O)/C(=C(/O)c2c(C)[nH]c(C(=O)OC)c2C)C1c1ccc(OC)cc1 (stereo unspecified)	.	.	.	79.4µM	.	?
CN(C)c1ccc(C(=O)NCC2CCCO2)cc1 (stereo unspecified)	.	.	.	?	.	.
FC(F)(F)c1ccc(Cl)c(N/N=C/c2ccc(OCc3ccccc3)cc2)c1	/	/	/	/	/	2.51µM
COc1ccc(N2CCN(C(=O)c3ccc4c(c3)NC(=O)C(CSCc3cccc(F)c3)N4)CC2)cc1 (stereo unspecified)	/	.	56.2µM	20µM	/	/
CC(C)(C)C(=O)NCC12C=CC(O1)C1C(=O)N(c3ccccc3)C(=O)C12 (stereo unspecified)	56µM	.	.	1.6µM	?	.
Cc1ccc(NC(=O)C(C)N(C)Cc2ccc3c(c2)OCCO3)c(Br)c1 (stereo unspecified)	/	/	/	/	/	.
O=C(NCCCOc1cccc(CN2CCCCC2)c1)c1ccc(Cl)c(Cl)c1	3.5µM	?	.	10µM	?	.
CCOCCCN(C(=O)c1snc(C(N)=O)c1N)C(C(=O)NC1CCCC1)c1ccc(F)cc1 (stereo unspecified)	.	.	.	.	.	.
CN(C)c1ccc(S(=O)(=O)c2ccc(Cl)cc2)cc1	.	.	.	.	.	.
Cc1cnc(C(=O)N2CCCCCC2c2nnc(-c3ccccc3)o2)cn1 (stereo unspecified)	/	/	/	/	/	.
CS(=O)(=O)Oc1ccc2c(=O)c(Oc3ccccc3Br)coc2c1	/	/	/	/	/	.
Cc1cc(C)c2c(=O)[nH]c(SCC(=O)c3ccc(C)c(C)c3)nc2n1	.	.	56.2µM	50.1µM	.	?
Oc1ccc(/C=N/N2CCN(Cc3ccccc3)CC2)cc1	.	.	.	.[0.501 µM]	.	.
CC(=NNC(=S)N1CCCC1)c1ccccn1	/	/	/	/	/	18µM
O=C(Nc1ccc2ccccc2c1)c1ccc(Cl)cc1Cl	.	.	.	.	.	.
S=C(NCCc1ccccc1)Nc1ccc(Cl)cc1	.	.	.	.	.	?
SMILES	JMJD2A Tudor	BAZ2B inh	Sfp PPTase inh	G9a inh	HP1b binding inh	ALOX12 inh
CCOc1ccc(-c2cc(-c3nc(-c4ccc(OC)c(OC)c4)no3)[nH]n2)cc1	.	.	/	.	.	.
Cc1cc(C(=O)CN(C)CC(=O)Nc2ccccc2Cl)c(C)n1CCc1cccs1	/	/	/	/	/	.
Cc1ccccc1NS(=O)(=O)c1ccc2[nH]cc(C(=O)N(C)Cc3ccco3)c(=O)c2c1	?	56.2µM	.	/	.	/
COc1ccc(C2CC(c3ccccc3)=NN2c2ccc(N)cc2)cc1 (stereo unspecified)	?	40µM	.	45µM	?	?
CSc1cccc(NC(=S)N2CCC(c3ccccc3)C2)c1 (stereo unspecified)	.	.	.	.	.	?
COc1ncccc1-c1nnn(-c2ccccc2)n1	.	.	.	?	.	.
Cc1ccc(C(=O)Oc2ccc(Br)cc2C(=S)N2CCOCC2)cc1	.	.	.	40µM	?	?
COc1ccc2[nH]cc(C(=O)CNc3nc(C)cs3)c2c1	.[11.4 µM]	50.1µM	.	?	.	?
Cc1cc(N2CCN(c3ccccc3)CC2)nc(NCc2ccccc2)n1	.	?	?	?	.	.
CC(=O)c1ccc(-n2nnnc2SCC(=O)NC2CCCCC2)cc1	.	.	?	35.5µM	.	.
Oc1c(/C=N/c2ncn[nH]2)ccc2ccccc12	?	.	.	2.24µM	.	.
COCCNC(=O)COC(=O)CSCc1nc2ccccc2s1	.	.	.	79µM	.	.
CC1(c2cccc3ccccc23)NC(=O)N(Cc2ncc(-c3ccccc3)o2)C1=O (stereo unspecified)	/	/	/	/	/	.
CC(=O)N1CCC(C(=O)Nc2ccc(Br)cc2F)CC1	/	/	/	/	/	.
COC(=O)/C(=C\C(=O)c1ccc([N+](=O)[O-])cc1)Nc1ccc(OC)cc1	18µM	5.6µM	.	/	11µM	?
COc1ccc([N+](=O)[O-])cc1CN1CCN(c2ncc(Cc3ccccc3)cn2)CC1	/	/	/	/	/	.
CC(=O)N(c1nc(C)c(C(=O)Nc2ccc3[nH]ccc3c2)s1)C(C)C	/	/	/	/	/	.
COC(=O)c1ccc(/C=N/N2CCN(Cc3ccc(C)cc3C)CC2)cc1	?	39.8µM	.	?	.	.
O=C(c1ccc(OCc2ccncc2)cc1)N1CCN(C2CCS(=O)(=O)C2)CC1 (stereo unspecified)	/	/	/	/	/	.
CC(C)n1c(=S)[nH]c2cc(Cl)ccc21	?	?	79.4µM	10µM	.	?
CC(=O)N1CCC(C(=O)NC(c2cccs2)C(C)C)CC1 (stereo unspecified)	/	/	/	/	/	.
CCCCNC(=O)Nc1ccccc1C(=O)NCCC	.	.	.	.	.	.
